# MBNL1 CUG block: inhibitors of human MBNL1 binding to CUG repeat RNA; TR-FRET MBNL1-His/biotin-(CUG)12 binding, 665/545 ratio; Potency, µM (series often up to 57.5 µM), without a hit: top-dose activity change, negative = inhibition, most hits filed as inhibitors; 0.036% of 280,000 active; AID 2675; active = well fitted inhibition curve with a large enough effect in the signal ratio, with a control signal flat, not every such curve was filed as active; inconclusive = small, poorly fitted or top-dose-only effect, or effect the other way, or a change in a side signal; inactive = no such curve, though single readings can be large or run the other way; the % refers to the signal ratio; note: potency is the fitted concentration of half-maximal effect; % is set by controls: 0 for no effect and ±100 for the full control effect
#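 Ratiometric TR-FRET (665 over 545 nm, excitation 340 nm) tracks disruption of MBNL1-His/biotin-(CUG)12 complex after 60 min at room temperature, with compounds at 92 nM to 58 uM final.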
# CBFb RUNX1 block: blocks binding between human CBF-beta and RUNX1; Q01196+Q13951; AlphaScreen CBFb-His/RUNX1-biotin binding, biochemical; Potency, µM (top dose mostly 59.8 µM), for the others: top-dose activity, negative = inhibition, actives largely listed as inhibitors; 230,000 tested, under 10 active; AID 1477; note: % of control where 0% means no effect
#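 Interaction loss through any mechanism counts as activity. Pre-formed complex of His-CBF-beta and biotin-RUNX1 (30 nM apiece) is incubated with compound 15 min, then with 50 ng nickel and 50 ng streptavidin beads for 90 min before AlphaScreen detection.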
# PLK1 PBD inh: blocks phosphopeptide binding to human PLK1 polo-box domain; P53350; Plk1 PBD binding of FITC phosphopeptide, fluorescence polarization; Potency, µM, without a hit: max response, negative = inhibition, hits mostly inhibitors; 2.8% of 360,000 active; note: potency is the fitted concentration of half-maximal effect; series mostly up to about 57 µM; % is set by controls: 0 for no effect and ±100 for the full control effect; nearly all actives have a fitted effect of over 65% in size
# VDR inhibitor: vitamin D3 receptor (human) inhibition | P11473 | VDR-SRC2-3 peptide fluorescence polarization, 2 h | Potency, µM, inactives show max response, negative = inhibition, usual class: inhibitors | 0.93% of 400,000 active; note: potency is the fitted concentration of half-maximal effect; % is set by controls: 0 for no effect and ±100 for the full control effect
#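 FP read-out; VDR + SRC2-3 coactivator peptide; 23 nl compound by pintool; 2 h RT incubation; reagents held at 4 deg C, protected from light.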
# KCNH2 3.1 block: blocks the human KCNH2 3.1 channel isoform | U2OS KCNH2 3.1, thallium flux FluxOr; active compounds read low | activity change, % (tested at about 1.8 µM) | 0.95% of 340,000 active | AID 720553;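 active = maximum activity change below -70%; inconclusive = maximum activity change from -70% to -50%; inactive = maximum activity change above -50%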;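 note: thallium influx rate constant from kinetic fluorescence after stimulation buffer; % is set by controls: 0 for no effect and ±100 for the full control effect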
#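 Kinetic fluorescence (2 min after stimulation buffer) measures Tl+ influx through KCNH2 3.1 expressed by viral transduction in U2OS cells; the rate constant is normalized against DMSO controls serving as positive and negative references.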
# hERG WT inh: blocks the wildtype human KCNH2 potassium channel. Q12809. U2OS, BacMam KCNH2, thallium flux FluxOr; active compounds read low. activity change, % at 1.84 µM. 0.37% of 340,000 active. AID 720551;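 active = maximum activity change below -70%; inconclusive = maximum activity change between -70% and -50%; inactive = maximum activity change above -50%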; note: % is set by controls: 0 for no effect and ±100 for the full control effect
# Target sequence (Q12809 whole entry, looked up): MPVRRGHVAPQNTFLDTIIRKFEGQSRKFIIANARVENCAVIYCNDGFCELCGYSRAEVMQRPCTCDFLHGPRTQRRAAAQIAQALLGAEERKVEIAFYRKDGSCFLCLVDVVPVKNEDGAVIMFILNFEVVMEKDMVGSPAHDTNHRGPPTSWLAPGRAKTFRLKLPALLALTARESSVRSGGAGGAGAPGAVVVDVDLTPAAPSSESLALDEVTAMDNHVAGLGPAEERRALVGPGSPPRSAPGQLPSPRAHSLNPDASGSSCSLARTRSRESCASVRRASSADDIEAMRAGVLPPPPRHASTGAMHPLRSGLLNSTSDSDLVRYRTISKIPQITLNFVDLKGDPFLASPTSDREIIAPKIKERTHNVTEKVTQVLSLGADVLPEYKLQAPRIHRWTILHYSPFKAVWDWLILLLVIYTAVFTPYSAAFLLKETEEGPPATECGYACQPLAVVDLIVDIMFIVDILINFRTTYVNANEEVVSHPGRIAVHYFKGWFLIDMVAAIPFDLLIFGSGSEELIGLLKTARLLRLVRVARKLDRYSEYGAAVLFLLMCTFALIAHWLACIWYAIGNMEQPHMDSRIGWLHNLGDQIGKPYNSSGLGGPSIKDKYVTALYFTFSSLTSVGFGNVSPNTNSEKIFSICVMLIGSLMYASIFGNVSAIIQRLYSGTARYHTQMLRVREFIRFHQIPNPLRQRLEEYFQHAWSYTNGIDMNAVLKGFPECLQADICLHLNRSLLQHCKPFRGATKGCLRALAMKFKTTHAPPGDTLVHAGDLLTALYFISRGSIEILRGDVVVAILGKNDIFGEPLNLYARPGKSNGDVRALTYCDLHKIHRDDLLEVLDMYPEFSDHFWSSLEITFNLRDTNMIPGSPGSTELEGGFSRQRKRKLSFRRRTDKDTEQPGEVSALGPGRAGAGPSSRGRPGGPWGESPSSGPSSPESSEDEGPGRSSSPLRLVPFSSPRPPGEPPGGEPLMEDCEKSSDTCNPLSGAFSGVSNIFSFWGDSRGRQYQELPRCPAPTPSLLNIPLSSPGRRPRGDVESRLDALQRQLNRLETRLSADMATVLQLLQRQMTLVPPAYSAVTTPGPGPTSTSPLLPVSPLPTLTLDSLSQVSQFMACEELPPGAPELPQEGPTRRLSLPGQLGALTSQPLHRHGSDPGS
#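 U2OS cells transduced with wild-type KCNH2 virus are loaded with FluxOr dye for 45 min, and thallium flux is measured in kinetic reads before and after stimulation buffer. Rate constants are normalized to DMSO controls.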
# * marks the source's active call; other numbers are inactive results; ? = inconclusive; . = not tested or not shown. Rows were chosen to be rich in hits. Some 3.8% of all compounds tested hit in one or more screens of this group. Unless noted, calls come from the whole dose curve; as a rule, active = well fitted curve in the direction sought with a large enough effect; inconclusive = small, poorly fitted or top-dose-only effect, or another doubt; inactive = no such curve, though single readings can be large; an effect the other way counts as inactive or inconclusive.
SMILES,MBNL1 CUG block,CBFb RUNX1 block,PLK1 PBD inh,VDR inhibitor,KCNH2 3.1 block,hERG WT inh
Cn1c(CCN2CCN(c3ccccn3)CC2)nc2cc(NS(=O)(=O)c3ccccc3)ccc21,-15.4%,.,-3.8%,0.1%,-76.3*,-27.8
CCOC(=O)N1CCN(C(=O)CSc2nc(-c3cccc(C)c3)ns2)CC1,9.5%,-1.4%,6.7µM*,?,3.3,3.8
Cc1ccccc1C(=O)Nc1ccnn1C1CCN(CCCc2ccccc2)CC1,-0.5%,.,2.4%,12.8%,-106.1*,-139.3*
Cc1sc(NC(=O)Nc2ccccc2)c(C(N)=O)c1C,-6.8%,-4.7%,-30.0%,89.1µM*,6.9,0.0
CN(C(=O)CSc1nc2ccccc2n1CC(=O)NCc1ccc(F)cc1)c1ccc(F)cc1,.,.,.,0.2%,.,.
O=C(O)C(Cc1ccc2c(c1)oc1ccccc12)NCP(=O)(O)O (stereo unspecified),.,8.4%,.,1.3%,.,.
COc1ccc(CN2COc3ccc4c(-c5ccccc5)cc(=O)oc4c3C2)cc1,.,.,.,11.3%,.,.
COc1ccc(NCc2cccn2-c2nnc(N3CCCCCC3)s2)cc1,.,.,.,-1.7%,.,.
CCSC1(SCC)N=C(N)C2(C#N)C(c3ccc(OC)c(OC)c3OC)C12C#N (stereo unspecified),?,-2.1%,13.4µM*,?,1.1,-8.2
CCn1cc(CN2CCC(n3nccc3NC(=O)c3ccccc3OC)CC2)cn1,-16.7%,.,1.5%,2.8%,-41.4,-1.8
CCOc1ccccc1NC(=O)COC(=O)CNS(=O)(=O)c1ccc(C)cc1,.,1.1%,-8.6%,-5.3%,3.8,0.5
Cc1c(CCC(=O)NCCCn2ccnc2)c(=O)oc2c(C)c3oc4c(c3cc12)CCCC4,-1.0%,.,-12.9%,-28.2%,-159.1*,-150.1*
COc1ccccc1/C=C/CN1CCCC(CO)(CCc2ccccc2)C1 (stereo unspecified),-4.6%,.,-3.4%,-1.6%,-75.3*,-25.8
NS(=O)(=O)c1ccc(CCNc2ncnc3c2cnn3-c2cccc(Cl)c2)cc1,.,.,.,9.9%,.,.
Oc1ccc(C2=NNC(=NCc3ccc4c(c3)OCO4)SC2)c(O)c1,25.1%,?,-7.6%,-6.0%,-3.6,-15.4
COc1cc(SC#N)ccc1N=Cc1c(C)[nH]n(-c2ccc(C)cc2C)c1=O,?,1.4%,8.44µM*,?,0.1,-0.2
O=C1C(=Cc2ccco2)C(=O)c2ccccc21,.,?,?,-16.0%,18.6,5.3
COc1ccc(CCN2C(=O)CC(NC34CC5CC(CC(C5)C3)C4)C2=O)cc1OC (stereo unspecified),-2.4%,2.9%,-9.9%,13.7%,3.4,-0.7
COc1ccc(OC)c(/C=C2\SC(=S)N(C(C(=O)O)c3ccccc3)C2=O)c1 (stereo unspecified),41.2%,-8.4%,-28.6%,?,-3.4,-7.7
COc1ccc(NC(=O)Cn2c(=O)n(CCC(=O)NCCc3ccc(OC)c(OC)c3)c(=O)c3ccccc32)cc1Cl,.,.,.,-4.0%,.,.
CN(CC(=O)Nc1cccc(F)c1)C(=O)c1cc(-c2ccco2)nc2ccccc12,.,.,33.6µM*,?,10.4,-0.6
CCOC(=O)c1c(/N=C/c2cccc([N+](=O)[O-])c2O)sc2c1CCC2,21.1%,-15.5%,26.7µM*,-31.6%,-9.5,2.5
COc1ccc(CNc2ncnc3ccc(-c4ccc5c(c4)OCO5)cc23)c(OC)c1,.,.,.,-14.9%,.,.
O=C1NC[C@H](Cc2ccccc2)N(CC2CCN(CCCC3CCCC3)CC2)C1=O,.,.,-1.1%,-4.4%,-80.1*,-130.2*
C=CCOc1ccc(/C=C2\SC(=S)N(C(C(=O)O)c3ccccc3)C2=O)cc1 (stereo unspecified),-5.5%,3.7%,29.9µM*,79.4µM*,-3.1,0.7
SMILES,MBNL1 CUG block,CBFb RUNX1 block,PLK1 PBD inh,VDR inhibitor,KCNH2 3.1 block,hERG WT inh
COc1ccc(C)cc1NC(=O)Cn1c(=O)cc(C)c2c(C)nn(C)c21,.,.,.,9.1%,.,.
CC(=O)Nc1ccc(S(=O)(=O)N2CCN(c3nc(NC4CCCC4)c4ccccc4n3)CC2)cc1,0.8%,-4.1%,-2.7%,13.8%,-86.0*,-89.7*
CCN(CC)C(=O)Cn1c(=O)n(-c2ccc(Cl)cc2)c(=O)c2c3c(sc21)CCCCC3,.,.,.,-11.9%,.,.
C=CCOc1c(OC)cc(/C=N/Nc2cccc(C(=O)O)c2)c(Br)c1Br,10.5%,-5.1%,29.9µM*,?,-0.4,2.2
C/C(=N\NC(=S)Nc1ccccc1C)c1ccc(O)cc1,1.3%,-2.8%,10.6µM*,?,-17.2,2.0
Cc1cccc(C)c1Nc1oc(-c2ccccc2)nc1-c1ccccc1,.,?,.,-8.5%,.,.
CC1(C)[C@H]2CC[C@]1(C)[C@@H](OC(=O)C[N+]1(C)CCOCC1)C2,.,2.4%,-9.5%,5.5%,-5.4,1.5
O=C(Nc1ccc(OCc2cc(=O)n3ccsc3n2)cc1)c1ccc(F)cc1,.,.,.,-13.4%,.,.
CN(C(=O)COC(=O)c1ccc(=O)n(Cc2ccccc2)n1)c1ccccc1,12.3%,4.5%,16.8µM*,?,-19.9,.
COc1ccc(C2=Nc3ccccc3N(C(=O)c3ccc(C)cc3)C2C(=O)NCc2ccccc2)cc1 (stereo unspecified),.,.,3.6%,.,.,.
CCOc1ccc(CCNC(=O)Cn2nc(-c3ccc(C)cc3)ccc2=O)cc1OCC,.,.,.,9.1%,.,.
COc1ccc([C@@H]2[C@@H]3C(=O)N(C(C)(C)C)C(=O)[C@@H]3[C@]3(Cc4ccccc4)C(=O)N(c4cccc(F)c4)C(=O)N23)cc1,.,.,-7.2%,6.5%,-73.8*,4.7
CN(C)c1ccc(-c2ccc(C3C4C=CCCC4(C)C(=O)N3Cc3ccccc3)c(F)c2)cc1 (stereo unspecified),.,?,.,-11.9%,.,.
CO/N=C/C(=N\Nc1ccccc1)C(=O)c1ccccc1,14.2%,0.5%,23.8µM*,-25.5%,-5.7,-9.8
C[C@@H]1CCCCO[C@H](CN(C)S(=O)(=O)c2cccs2)[C@H](C)CN([C@@H](C)CO)C(=O)c2cc(NC(=O)NC3CCCCC3)ccc2O1,.,.,-21.1%,.,-98.5*,-9.2
CCCOc1ccc(CCC(=O)N/N=C/c2ccncc2)cc1,2.7%,6.0%,23.8µM*,?,18.6,5.2
COc1ccccc1CNC(=O)CCNS(=O)(=O)c1cc(Br)cnc1N,2.3%,.,26.7µM*,-22.6%,4.3,-0.9
CCN(CC)c1ccc(NC(=O)CN2CCN(CC(=O)Nc3ccc(F)cc3)CC2)cc1,0.9%,-5.9%,1.3%,4.5%,-101.1*,-74.6*
COc1ccc(N(CC(=O)N2CCN(Cc3ccc4c(c3)OCO4)CC2)S(=O)(=O)c2ccc(F)cc2)cc1,-1.2%,-6.0%,-11.2%,6.8%,-86.1*,-44.0
COc1cccc(CNc2ccc3nc(-c4ccc(N)cc4)c(OC)n3n2)c1,.,-8.8%,.,-1.5%,.,.
CCOC(=O)CSc1nnc([C@H](Cc2ccccc2)NC(=O)OC(C)(C)C)o1,-9.1%,2.4%,2.5%,9.4%,-37.3,22.8
Cc1oc(-c2ccccc2)nc1CSc1nnc(C)n2c1cc1sccc12,.,.,.,2.5%,.,.
O=[N+]([O-])c1ccc(N=NNc2ccccc2)cc1,?,-23.7%,29.9µM*,-23.5%,-14.7,-4.8
COCc1ccc(CN2CCC(C(=O)Nc3cccc(-c4cccc(Cl)c4)c3)CC2)o1,-2.3%,.,-9.0%,20.8%,-80.7*,-82.1*

# High-throughput results as filed in PubChem.
